From PubChem BioAssay (NCI) come the findings set out here.

The panel holds about 83,000 compounds, 20% with a hit somewhere; the sample as a whole holds those more often.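 Note: values are percent growth. 100 is the growth of untreated cells, values between 100 and 0 indicate rising inhibition; between -100 and 0 indicates cell death.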 A number with no mark means an inactive call. Activity calls are given as the source filed them. How the source made its calls: active means growth percent below 10; inactive means the rest.

Test systems include NCI-H23 lung; NCI-H226 lung; NCI-H322M lung; HOP-62 NSCLC; NCI-H460 lung; HOP-92 NSCLC; NCI-H522 lung; A549/ATCC NSCLC; 786-0 renal.
Common to all, as to assay: NCI-60 one-dose screen, 48 h (100 = growth as untreated, 0 = no growth, -100 = all killed)
Conditions in all cases: 10 µM unless noted

Consider `C[C@@H]1C(=O)N(C[C@@H](Cc2ccccc2)NC(=O)OCc2ccccc2)[C@]1(Cc1ccccc1)C(=O)OCc1ccccc1`, for which the growth in the assay on NCI-H23 lung is 37.1%; with NCI-H226 lung it was 36.3%; with NCI-H322M lung it was 56.4%; in the assay with HOP-62 NSCLC, 67.3%; with NCI-H460 lung, 38.3%; in the assay with HOP-92 NSCLC, 30.1%. Moreover, the growth in the assay on NCI-H522 lung was 44.3%; in the assay on A549/ATCC NSCLC, 22.8%; in the assay with 786-0 renal, 52.9%.
With `COC(=O)CNC(=O)C(=O)c1c(O)c(O)c(C(C)C)c2cc(C)c(-c3c(C)cc4c(C(C)C)c(O)c(O)c(C(=O)C(=O)NCC(=O)OC)c4c3O)c(O)c12`, the growth in the assay on NCI-H23 lung is 17.8%; with NCI-H226 lung, 54.6%; in the assay on NCI-H322M lung, 22.1%; in the assay on HOP-62 NSCLC, 18.5%; in the assay with NCI-H460 lung it was 5.29% (active); with HOP-92 NSCLC, -7.96% (active). Also, the growth with NCI-H522 lung is -0.907% (active); with A549/ATCC NSCLC, 11%; with 786-0 renal, 33.9%.
Turning to `Cc1c(C)c2c(c(C)c1NC(=O)/C=C\C(=O)O)CCC(C)(CCCC(C)CCCC(C)CCCC(C)C)O2` (stereo unspecified), the growth in the assay with NCI-H23 lung was 60.8%; in the assay on NCI-H226 lung, -85.9% (active); in the assay with NCI-H322M lung, 102%; in the assay with HOP-62 NSCLC, -13.4% (active); in the assay on NCI-H460 lung, 72.1%; in the assay with HOP-92 NSCLC, 45.5%. Also, the growth with NCI-H522 lung was 66.7%; in the assay with A549/ATCC NSCLC it was 61.1%; with 786-0 renal it was 33.5%.
Turning to `Cl.[Pt].[c-]1ccccc1-c1ccccn1.c1ccc(P(c2ccccc2)C([PH+](c2ccccc2)c2ccccc2)[PH+](c2ccccc2)c2ccccc2)cc1`, the growth with NCI-H23 lung is 5.59% (active); with NCI-H226 lung it was 7.37% (active); with NCI-H322M lung, 12.5%; in the assay on HOP-62 NSCLC, 25.1%; with NCI-H460 lung, 5.2% (active); in the assay with HOP-92 NSCLC, -17% (active). Also, the growth is 9.94% (active) with NCI-H522 lung, 14.6% in the assay with A549/ATCC NSCLC and 22.8% in the assay on 786-0 renal.
Regarding `CCNCCNc1cc(-c2ccc(C#N)cc2)c(C#N)c2nc3ccccc3n12`, the growth in the assay on NCI-H23 lung is 47.5%; in the assay on NCI-H226 lung, 81.1%; in the assay with NCI-H322M lung, 33.6%; in the assay with HOP-62 NSCLC, 56.6%; in the assay with NCI-H460 lung, -28.1% (active); with HOP-92 NSCLC, 63.3%. The growth in the assay with NCI-H522 lung is 31.8%; with A549/ATCC NSCLC, 2.81% (active); in the assay with 786-0 renal it was 28%.
On to `CCN1CCN(c2ccc(Nc3cc(-c4cccnc4Nc4c(Cl)c(OC)cc(OC)c4Cl)ncn3)cc2)CC1`, for which the growth is 63.8% in the assay on NCI-H23 lung; 47% in the assay with NCI-H226 lung; 68.7% in the assay on NCI-H322M lung; 40.6% in the assay on HOP-62 NSCLC; 23.7% in the assay on NCI-H460 lung; 54.5% in the assay on HOP-92 NSCLC. In addition, the growth with NCI-H522 lung is 75.9%; with A549/ATCC NSCLC, 39.9%; with 786-0 renal it was 89.2%.
Take `COc1ccc(Nc2ncc(Br)c(NCCCNC(=O)C3CCC3)n2)cc1`: the growth in the assay with NCI-H23 lung is 31%; in the assay on NCI-H226 lung it was 21.8%; in the assay with NCI-H322M lung, 43.1%; with HOP-62 NSCLC, 10.9%; in the assay on NCI-H460 lung it was 19.4%; in the assay on HOP-92 NSCLC, 40%. The growth in the assay on NCI-H522 lung was 50.1%; with A549/ATCC NSCLC, 19.8%; in the assay with 786-0 renal it was 24.3%.
In the case of `C=C(CNCCc1ccc(O)cc1)[C@@H]1CC[C@]2(COC3CCCCO3)CC[C@]3(C)[C@H](CC[C@@H]4[C@@]5(C)CCC(N)C(C)(C)[C@@H]5CC[C@]43C)[C@@H]12` (stereo partly specified), the growth is -89.1% (active) in the assay with NCI-H23 lung; -59.1% (active) in the assay on NCI-H226 lung; -95.1% (active) in the assay with NCI-H322M lung; -91.4% (active) in the assay on HOP-62 NSCLC; -84.2% (active) in the assay on NCI-H460 lung; -73.9% (active) with HOP-92 NSCLC. Moreover, the values for the growth in the assay with NCI-H522 lung, in the assay on A549/ATCC NSCLC and in the assay with 786-0 renal were -84.3% (active), -86.2% (active) and -79.4% (active), respectively.
As to `CN(C)c1ccc(/C=C2\C=C(c3ccccc3)N(CCc3ccccc3)C2=O)cc1`, the growth in the assay with NCI-H23 lung was 64.2%; with NCI-H226 lung it was 52.8%; in the assay on NCI-H322M lung, 71.9%; in the assay with HOP-62 NSCLC, -14% (active); with NCI-H460 lung, 23.6%; in the assay with HOP-92 NSCLC, 51.2%. In addition, the growth was 50.6% in the assay with NCI-H522 lung, 34.8% in the assay with A549/ATCC NSCLC and 48.9% in the assay with 786-0 renal.
Consider `O=C(/C=C/C12c3ccccc3C(c3ccccc31)C1C(=O)NC(=O)C12)c1ccc(Cl)cc1` (stereo unspecified), for which the growth in the assay on NCI-H23 lung is -2% (active); in the assay on NCI-H226 lung it was -22.3% (active); with NCI-H322M lung, 2.94% (active); in the assay with HOP-62 NSCLC, 6.96% (active); in the assay on NCI-H460 lung, -43.7% (active); with HOP-92 NSCLC it was -15.2% (active). Further, the growth with NCI-H522 lung is 11.4%; with A549/ATCC NSCLC, 15.4%; in the assay on 786-0 renal it was -9.5% (active).
For `Cc1ccc(C)c2c1C(=O)OC2=O`, the growth in the assay on NCI-H23 lung is 95.5%; in the assay with NCI-H226 lung, 98.4%; with NCI-H322M lung, 89.3%; with HOP-62 NSCLC, 92.1%; with NCI-H460 lung, 111%; with HOP-92 NSCLC, 128%. Besides, the growth was 80.8% in the assay on NCI-H522 lung, 99.4% in the assay with A549/ATCC NSCLC and 101% in the assay with 786-0 renal.
As for `C=C1C(=O)O[C@H]2[C@H]1CC/C(Cn1cc(CNCCc3c[nH]c4ccccc34)nn1)=C\CC[C@@]1(C)O[C@@H]21`, the growth is 95% with NCI-H23 lung; 101% in the assay on NCI-H226 lung; 86.8% with NCI-H322M lung; 86.3% in the assay with HOP-62 NSCLC; 104% with NCI-H460 lung; 61.6% in the assay with HOP-92 NSCLC. The growth with NCI-H522 lung was 3.17% (active); with A549/ATCC NSCLC, 95.7%; in the assay with 786-0 renal it was 99.1%.
Take `CC(C)n1nc(C#Cc2cccc(O)c2)c2c(N)ncnc21`: the growth is -28.4% (active) in the assay with NCI-H23 lung; -41.8% (active) in the assay with NCI-H226 lung; -30.3% (active) in the assay on NCI-H322M lung; -52.5% (active) in the assay with HOP-62 NSCLC; -5.33% (active) in the assay on NCI-H460 lung; -70.5% (active) in the assay with HOP-92 NSCLC. Further, the growth in the assay with NCI-H522 lung is -44.5% (active); in the assay with A549/ATCC NSCLC, -60% (active); in the assay with 786-0 renal, -72% (active).
As for `Cc1cc(=O)[nH]c(N/N=C/c2cc(Br)ccc2O)n1`, the growth is 33.7% with NCI-H23 lung; 40.5% in the assay on NCI-H226 lung; -15% (active) with NCI-H322M lung; 48% in the assay on HOP-62 NSCLC; -1.75% (active) in the assay with NCI-H460 lung; 55% in the assay on HOP-92 NSCLC. For the same molecule, the results for the growth in the assay with NCI-H522 lung, in the assay with A549/ATCC NSCLC and with 786-0 renal were 19.5%, 23.4% and 7.2% (active), respectively.
